# Source: PubChem BioAssay (National Center for Advancing Translational Sciences (NCATS))
# Rows were chosen to be rich in hits. Some 3.1% of all compounds tested hit in one or more screens of this group.
# Pin1 inhibitor: human Pin1 inhibition | Potency, µM (top dose mostly 115 µM), for the others: top-dose activity, negative = inhibition, actives largely listed as inhibitors | actives 0.009% (n = 390,000) | Q13526 | Pin1 FP peptide displacement, HiFluor488, 10 min | AID 504891; active means well fitted inhibition curve with a large enough effect in the polarisation, with a control signal flat, not every such curve was filed as active; inconclusive means small, poorly fitted or top-dose-only effect, or effect the other way, or a change in a side signal; inactive means no such curve, though single readings can be large or run the other way; the % refers to the polarisation; further: on the % scale 0 is the no-effect control and ±100 the full control effect
# Target sequence (Q13526 whole entry, looked up): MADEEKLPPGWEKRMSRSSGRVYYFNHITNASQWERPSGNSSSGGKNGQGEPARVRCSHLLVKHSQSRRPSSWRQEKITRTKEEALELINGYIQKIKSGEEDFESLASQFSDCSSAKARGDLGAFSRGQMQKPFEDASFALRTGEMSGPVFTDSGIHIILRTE
# VDR inhibitor: inhibitors of human vitamin D receptor. VDR-SRC2-3 peptide fluorescence polarization, 2 h. actives 0.93% (n = 400,000). Potency, µM, for inactives: max response, negative = inhibition, most hits filed as inhibitors. P11473; further: on the % scale 0 is the no-effect control and ±100 the full control effect
#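 Two reagent solutions held at 4 deg C in the dark were dispensed, compounds pinned at 23 nl, and the mixture incubated 2 h at room temperature. Read-out: fluorescence polarization of VDR–SRC2-3 peptide binding.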
# PLK1 PBD block: inhibitors of human PLK1 polo-box domain binding; AID 720504; Potency, µM, inactives show max response, negative = inhibition, most hits filed as inhibitors; actives 2.8% (n = 360,000); Plk1 PBD binding of FITC phosphopeptide, fluorescence polarization; further: series mostly up to about 57 µM; on the % scale 0 is the no-effect control and ±100 the full control effect; nearly all actives have a fitted effect of over 65% in size
# Tb PFK block: blocks T. brucei phosphofructokinase; O15648; T. brucei PFK, ADP-Glo luminescence; Potency, µM (titrated, usually from 57.5 µM), without a hit: at the highest dose activity, negative = inhibition, usual class: inhibitors; actives 0.17% (n = 330,000);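 further: 0% = uninhibited 1x PFK enzyme wells and -100% = no-enzyme wells; nearly all actives have a fitted effect of over 60% in size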
# Target sequence (O15648 whole entry, looked up): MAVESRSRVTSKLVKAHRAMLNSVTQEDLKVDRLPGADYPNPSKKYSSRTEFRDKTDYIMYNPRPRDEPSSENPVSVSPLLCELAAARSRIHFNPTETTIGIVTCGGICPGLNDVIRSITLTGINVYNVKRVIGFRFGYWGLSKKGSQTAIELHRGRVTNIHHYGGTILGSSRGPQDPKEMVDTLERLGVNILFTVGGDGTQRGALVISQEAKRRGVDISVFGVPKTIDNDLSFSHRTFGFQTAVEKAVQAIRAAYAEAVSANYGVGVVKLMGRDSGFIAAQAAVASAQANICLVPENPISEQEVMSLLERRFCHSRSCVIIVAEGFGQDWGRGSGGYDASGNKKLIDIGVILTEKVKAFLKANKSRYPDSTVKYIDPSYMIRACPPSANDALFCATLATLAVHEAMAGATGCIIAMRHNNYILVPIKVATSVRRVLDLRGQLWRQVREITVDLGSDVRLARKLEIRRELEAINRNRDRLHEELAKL
#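 Luminescent ADP detection (ADP-Glo, two-step: ATP depletion then ADP-to-ATP conversion for luciferase) reported PFK activity after 45 min room-temperature reaction of 1.25 nM enzyme with 0.5 mM F6P and 0.1 mM ATP at pH 8.0.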
# TDP1 block: TDP1 (human) enzyme inhibition. recombinant TDP1, AlphaScreen DNA substrate cleavage. actives 0.28% (n = 350,000). Potency, µM (highest dose often 130 µM), for the others: at the top dose activity change, negative = inhibition, most hits filed as inhibitors; further: on the % scale 0 is the no-effect control and ±100 the full control effect; nearly all actives have a fitted effect of over 40% in size
#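 Steps: enzyme plus compound, 15 min RT; add biotin/phosphotyrosine-FITC oligonucleotide (15 nM final), react 5 min; add donor/acceptor beads (10 ug/ml final), 10 min; read AlphaScreen. Tdp1 at 1 nM final.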
# ASM inhibitor: human S-ASM enzyme inhibition | actives 0.006% (n = 340,000) | P17405 | placental ASM, HMU-PC fluorogenic substrate, 60 min | AID 504937 | Potency, µM (titrated, usually from 57.5 µM), for the others: at the top dose activity change, negative = inhibition, usual class: inhibitors
#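 Steps: dispense placental human ASM, pin compound, wait 10 min at room temperature, add HMU-PC0 substrate at 9 uM final, incubate 60 min at 37 °C, add stop solution raising pH to 10, read fluorescence.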
# An asterisk follows results filed as active; i = inactive; ? = inconclusive; · = no result shown; ! = not confirmed by another sample; [ ] = another dose, or the depositor's remark. Unless noted, the call rests on the fitted dose curve; in most records, active means well fitted curve in the direction sought with a large enough effect; inconclusive means small, poorly fitted or top-dose-only effect, or another doubt; inactive means no such curve, though single readings can be large; an effect the other way counts as inactive or inconclusive. Potency means the concentration at half of the fitted maximal effect.
SMILES,Pin1 inhibitor,VDR inhibitor,PLK1 PBD block,Tb PFK block,TDP1 block,ASM inhibitor
O=S(=O)(c1ccc(NC(=S)NC2CC2)cc1)N1CCOCC1,-2%,-5%,?,-4%,2%,-3%
COC(=O)c1ccc(Oc2nc(NC(C)C)nc(NC(C)C)n2)cc1,-2%,0%,-7%,-3%,4%,-2%
COC(=O)c1ccccc1NS(=O)(=O)c1ccc(F)cc1,6%,1%,-1%,-1%,-2%,1%
CCCOc1ccc(CCC(=O)N/N=C/c2ccncc2)cc1,-9%,?,24µM*,2%,3%,-1%
CCOC(=O)c1c(NC(=O)CCc2ccc(CC)o2)sc(C)c1C,-3%,-26%,27µM*,-4%,-6%,-8%
CCOc1ccc(-n2c(C)cc(C(=O)CCl)c2C)cc1,-3%,50µM*,?,3%,3%,-3%
O=Cc1sc(=O)n(Cc2cccc(C(=O)O)c2)c1Cl,9%,79µM*,30µM*,-4%,7%,-3%
CCCn1cc(S(=O)(=O)c2cccc(Cl)c2)c(=O)c2cc(F)c(N3CCOCC3)cc21,0%,-2%,·,·,7%,·
CC1=C(/C=C/C(C)=C/C=C/C(C)=C/C=C/C=C(C)/C=C/C=C(C)/C=C/C(=O)[C@]2(C)CC(O)CC2(C)C)C(C)(C)CC(O)C1 (stereo partly specified),·,2%,·,·,11%[56.1 µM],·
Cc1nn(-c2ccc(N3CCCCC3)nn2)c(C)c1CCC(=O)NCc1ccc(OC(C)C)cc1,-5%,5%,·,·,1%,·
O=C(NC1CCCCC1)n1c(=O)oc2ccc(Cl)cc21,2%,0%,6µM*,0%,3%,-1%
COc1ccccc1-n1ccnc1SCC(=O)NCc1ccco1,-10%,?,24µM*,-5%,1%,6%
CC(C)=C1C(=O)NN(c2ccc(F)c(Cl)c2)C1=O,8%,-2%,-14%,4%,3%,0%
S=C(c1ccc(-c2ccccc2Cl)o1)N1CCOCC1,8%,-62%,5.3µM*,-12%,4%,-12%
CCOc1ccccc1-c1noc(CSc2nnc(-c3ccncc3)n2-c2ccc(F)cc2)n1,1%,4%,·,·,1%,·
CCCCC(=O)/C=C/n1c(=S)oc2ccccc21,3%,13µM*,?,-2%,0%,2%
COc1cc(C2C(=O)N(C3CCCCCC3)CC(=O)N2Cc2ccccc2)ccc1OC(C)C (stereo unspecified),-4%,-1%,·,·,3%,·
CCOC(=O)c1c(NC(=O)c2cc3nc(-c4ccccc4)cc(C(F)(F)F)n3n2)sc2c1CCC(C)C2 (stereo unspecified),1%,-7%,·,·,-2%,·
O=Cc1ccc(O)c(O)c1,0%,11%,-4%,-14%,-5%,-7%
COc1ccc(CN2C(=O)c3cccnc3C2=O)cc1S(=O)(=O)N(C)Cc1ccco1,-5%,-14%,-4%,1%,3%,3%
CC(C)[C@H]1CN=C2N(CCNC(=O)CCC3CCCCC3)[C@H](Cc3ccc(O)cc3)CN21,11%,-3%,27µM*,-9%,4%,9%
O=C(c1ccco1)N1CCCN(C(=O)c2ccco2)CC1,7%,?,19µM*,-11%,1%,0%
CC(C)(C)c1cc(CNC2CS(=O)(=O)C[C@@H]2O)cc(C(C)(C)C)c1O (stereo partly specified),-4%,50µM*,?,-1%,4%,-2%
NC(=O)c1ccsc1NC(=O)COc1ccccc1,?,-17%,15µM*,-2%,1%,-1%
Cc1nc2ccc(C(=O)O)cc2c2c1CC(C)S2 (stereo unspecified),-9%,-10%,?,0%,20µM*,9%
SMILES,Pin1 inhibitor,VDR inhibitor,PLK1 PBD block,Tb PFK block,TDP1 block,ASM inhibitor
CCCN1C(=O)c2ccccc2NC1c1ccc(OC)c(COc2cccc(C)c2C)c1 (stereo unspecified),37%,0%,·,·,0%,·
COc1ccc(CCNC(=O)CC(=O)N/N=C/c2ccc(Br)cc2)cc1OC,8%,-13%,-20%,-1%,·,0%
CC(=O)N(Cc1ccccc1)Cc1nc2sc(C)c(C)c2c(=O)[nH]1,3%,4%,-1%,0%,5%,7%
Cc1ccc(C2CC2c2n[nH]c(=S)n2-c2cccc(C)c2)cc1 (stereo unspecified),?,-14%,24µM*,-7%,9%,0%
O=S(=O)(Nc1nc2ccc(S(=O)(=O)N3CCCC3)cc2s1)c1ccc(F)cc1,9%,-6%,17µM*,0%,5%,12%
Cn1nnnc1SCCCNCc1ccccc1OCc1ccc(Cl)cc1,-6%,1%,·,·,4%,·
CN(Cc1ccco1)S(=O)(=O)c1ccc(CN2C(=O)c3cccnc3C2=O)s1,-1%,-4%,27µM*,3%,3%,0%
CCOc1ccc(N(CC)S(=O)(=O)N2CCCC(C(=O)Nc3cc(Cl)ccc3C)C2)cc1 (stereo unspecified),-1%,8%,·,·,8%,·
O=C(COC(=O)/C=C/c1ccc(Br)o1)NC1CCCCC1,·,-26%,-24%,-14%,·,-4%
COc1cc(O)c2c(c1)C(=O)c1cc(C)cc(O)c1C2=O,·,22µM*,·,·,10%[56.1 µM],·
CN(C)S(=O)(=O)c1ccc(C(=O)Nc2nnc(-c3cccs3)o2)cc1,-2%,-10%,?,9%,8%,5%
CNC(=O)C1CCC(Cn2c(=O)c3sccc3n(CC(=O)Nc3ccc(C)c(F)c3)c2=O)CC1 (stereo unspecified),2%,2%,·,·,3%,·
O=C(O)c1ccc2c(=O)n3c(nc2c1)/C(=C/c1ccc(Cl)cc1Cl)CC3,1%,19%,27µM*,2%,·,4%
O=C(O)c1cc(C(=O)O)cc(-c2ccc(/C=c3/sc4nc5ccccc5n4c3=O)o2)c1,32%,8%,-15%,18%,·,3%
CC1CCN(S(=O)(=O)c2ccc3c(c2)N(C)C(=O)CC(=O)N3C)CC1,1%,4%,13µM*,-4%,9%,14%
Cc1nc(C(N)=O)c(N)n1CCc1ccccc1,-11%,45µM*,-18%,0%,·,9%
COc1cccc(CNC(=O)Cn2ccc3cc(S(=O)(=O)N4CCCC4)ccc32)c1OC,-6%,-27%,30µM*,-4%,0%,-2%
